# Measured values published in PubChem BioAssay (Tox21).
# Where “and” joins values, the source holds several entries; their conditions need not be identical. Equal entries are not always repeated. Records with an inconclusive call do not appear. A call without a number means that no potency is given here. More than one record can exist for a structure, and the calls need not agree. Calls of active or inactive are those of the source. The call rests on the fitted dose curve.
# Assay: qHTS assay to identify small molecule agonists of the AP-1 signaling pathway - cell viability counter screen (AID 1159525); further: nearly all actives have a fitted effect of over 55% in size
# Conditions: ME-180 (cervical carcinoma) AP-1-bla cells viability, ATP luminescence, 5 h; series mostly up to 76.8 µM
# Description: National Center for Advancing Translational Sciences [NCATS]
# NIH Chemical Genomics Center [NCGC]
# U.S. Environmental Protection Agency [EPA]
# National Institutes of Environmental Health Sciences [NIEHS]
# National Toxicology Program [NTP]
# U.S. Food and Drug Administration [FDA]
# Activator protein-1 (AP-1), a transcription factor, plays an important role in tumor genesis by regulating genes involved in cell proliferation, differentiation, apoptosis, and angiogenesis. AP-1 activity is induced by a complex network of signaling pathways that involves extracellular signals, such as growth factors. The AP-1 protein complex formed from c-Fos and c-Jun binding to the AP-1 response element results in transcriptional activation of genes containing such elements within their promoter.
# Low molecular weight molecules have been discovered and developed to modulate various components of these signaling pathways, for example, MAP kinase inhibitors. However, many points of pathway modulation remain untested due to the lack of chemical probes making this signaling locus of general interest.
# Using a beta-lactamase reporter-gene under control of the AP-1 response element, a cell-based assay [CellSensor(TM) AP-1-bla ME-180 developed by Invitrogen Corp.] was used to measure EGF-induced signaling. The Tox21 10K library compounds were measured for their ability to positively modulate the action of EC50 EGF on reporter gene activity. Compounds were screened in a 15-pt titration series in 1536-well format. The cytotoxicity of the Tox21 compound library against this cell line was tested in parallel by measuring the intra cellular ATP content in the same wells.
# Tox21 Assay Protocol Summary:
# 2500 cells/5uL in Opti-MEM medium containing 0.5% dialyzed FBS, 0.1 mM NEAA, 1 mM sodium pyruvate and 10 mM HEPES was dispensed into 1536-well black wall/clear bottom plates using a Multidrop dispenser and cells were cultured at 37 degrees Celsius overnight. Next day 23 nL of compounds dissolved in DMSO, positive controls or DMSO were delivered to each well using a pin tool. The plates were incubated at 37 degrees Celsius for 5 hours. 1 uL of LiveBLAzerTM B/G FRET substrate (Solution A+B+C+D) was added to each well using a Flying Reagent Dispenser. After incubated at room temperature for 2.5 hours the plates were measured on an EnVision plate reader at Excitation 405nm, Emission1=460nm and Emission 2=530nm. The %Activity was determined from the ratio of 460nm/530nm.
# After the plates were read for Beta-Lactamase assay on Envision; 3 ul Cell Titer Glo (Promega) was added to measure the cytotoxicity and the plates were then incubated at RT in dark for 30 min. The luminescence was read on ViewLux (Perkin Elmer, Shelton, CT) using 6 sec exposure. ViewLux data was expressed as relative luminescence units.
# For primary data analysis, raw plate reads for each titration point were first normalized relative to […] EGF control (100%) and DMSO only wells (basal, 0%).
# For primary data analysis for viability assay, raw plate reads for each titration point were first normalized Tetra n-octyl ammonium bromide control (-100%) and DMSO (control, 100%).
# Potency means the concentration at half of the fitted maximal effect.
row,Structure (SMILES),Potency
1,CCOC(=O)CCN(SN(C)C(=O)Oc1cccc2c1OC(C)(C)C2)C(C)C,inactive
2,CC(C)N(C(=O)SC/C(Cl)=C/Cl)C(C)C,inactive
3,CCCCCCCCCCCCCCn1cc[n+](C)c1,49.1 µM (active) and 48.5 µM (active) and inactive
4,Oc1cc(Cl)cc(Cl)c1,inactive
5,COC(=O)/C=C(\C)OP(=O)(OC)OC,inactive
6,O=c1[nH]c(Cl)c(Cl)cc1Cl,inactive
7,CCCC[N+]1(C)CCCC1 (tested in a mixture with another compound),inactive
8,CC(C)=CC1C(C(=O)OC(C#N)c2cccc(Oc3ccccc3)c2)C1(C)C (stereo not given),inactive
9,BrCC(Br)(Br)Br,inactive
10,CCN(CC)CCc1c[nH]c2ccccc12,inactive
11,CCCN,inactive
12,CC(C)N(C(=O)CCl)c1ccccc1,inactive
13,C=CCBr,inactive
14,Nc1nc(N)nc(Cl)n1,inactive
15,O=[N+]([O-])[O-].[Tl+],inactive
16,CC(=O)O.CC(=O)O.CC(=O)O.CC(=O)O.CC(=O)O.CC(=O)O.CC(=O)O.O.O.[Cr].[Cr].[Cr],inactive
17,O=[N+]([O-])C(Br)Br,inactive
18,COc1ccc2c3c1O[C@H]1[C@H](O)CC[C@H]4[C@@H](C2)N(C)CC[C@@]341,inactive
19,CNC(=O)Oc1cc(C)cc(C(C)C)c1,inactive
20,C[C@]12CC[C@H]3[C@@H](CCC4=CC(=O)CC[C@@H]43)[C@@H]1CC[C@@H]2OC(=O)CCc1ccco1,inactive

row,Structure (SMILES),Potency
1,CC1CN1 (stereo not given),inactive
2,CCCCC(CC)COC(=O)OOC(C)(C)C (stereo not given),inactive
3,CC(C)C(Nc1ccc(C(F)(F)F)cc1Cl)C(=O)OC(C#N)c1cccc(Oc2ccccc2)c1 (stereo not given),inactive
4,CC(C)[C@@H](Nc1ccc(C(F)(F)F)cc1Cl)C(=O)OC(C#N)c1cccc(Oc2ccccc2)c1 (stereo not given in full),inactive
5,CC(Cc1ccc(O)cc1)NCC(O)c1cc(O)cc(O)c1 (stereo not given),inactive
6,NC(=O)C(Cl)Cl,inactive
7,CCC[CH2][Sn]([CH2]CCC)([CH2]CCC)[CH2]CCC,21.9 µM (active)
8,CCC(C)Br (stereo not given),inactive
9,[O-][Cl+3]([O-])([O-])O,inactive
10,O=C(O)[C@H](O)[C@@H](O)C(=O)O,inactive
11,Oc1cccc(Cl)c1Cl,inactive
12,Fc1ccc(C(OCCN2CCN(CCCc3ccccc3)CC2)c2ccc(F)cc2)cc1,21.3 µM (active)
13,O=P(Cl)(Cl)Cl,inactive
14,CCOC(=O)Cc1ccccc1,inactive
15,CC(Cl)CCl (stereo not given),inactive
16,O=C(Cl)c1ccccc1F,inactive
17,CCOP(=S)(OCC)SC(CCl)N1C(=O)c2ccccc2C1=O (stereo not given),inactive
18,COC(=O)N(OC)c1ccccc1COc1ccn(-c2ccc(Cl)cc2)n1,inactive
19,CC(=O)[O-].CC(=O)[O-].O.O.O.[Pb+2],inactive
20,COP(=O)(OC)Oc1ccc([N+](=O)[O-])cc1,inactive
